HDAC3 inh – HDAC3 deacetylase inhibitors, primary screen, biochemical, fluorescence, cell-free homogeneous; 0.15% of 320,000 active; inhibition, % at 8.3 µM; recombinant HDAC3, fluorogenic peptide/trypsin coupled; in the data active means inhibition above about 26%, passing the limit was not always enough
Target sequence (O15379 whole entry, looked up): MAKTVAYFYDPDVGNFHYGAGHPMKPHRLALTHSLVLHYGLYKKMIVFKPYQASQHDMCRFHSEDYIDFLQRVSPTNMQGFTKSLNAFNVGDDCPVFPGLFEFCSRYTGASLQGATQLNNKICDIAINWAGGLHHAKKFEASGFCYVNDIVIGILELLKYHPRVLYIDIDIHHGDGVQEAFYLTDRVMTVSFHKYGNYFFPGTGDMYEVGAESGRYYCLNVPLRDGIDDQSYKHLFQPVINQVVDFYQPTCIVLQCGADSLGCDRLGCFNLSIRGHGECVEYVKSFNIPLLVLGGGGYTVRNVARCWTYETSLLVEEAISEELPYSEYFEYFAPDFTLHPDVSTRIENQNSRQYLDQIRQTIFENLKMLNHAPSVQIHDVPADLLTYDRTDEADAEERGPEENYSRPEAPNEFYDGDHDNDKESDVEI
Rtt109 HAT inh – inhibitors of C. albicans Rtt109/Vps75 HAT, primary screen, biochemical, ThioGlo CoA-SH fluorescence, plate reader | Histone acetyltransferase RTT109 (Candida albicans (strain SC5314 / ATCC MYA-2876)), … | purified Rtt109/Vps75, 4 h | inhibition, % at 34.9 µM | 0.16% of 330,000 active | AID 540336, 2011;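 active means inhibition of at least 50% in every replicate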
GRK2 inh – compounds blocking aptamer binding on GRK2 – biochemical, human GRK2, bead flow cytometry, HTS, primary screen. FAM-aptamer displacement from GRK2. 0.59% of 330,000 active. AID 488847, 2010. Beta-adrenergic receptor kinase 1 (Homo sapiens), P25098. inhibition of aptamer binding, % at 10 µM;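 active means inhibition of aptamer binding above 40%, roughly 3 SD of noise, on plates passing a quality check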;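 further: median bead fluorescence of bound FAM aptamer so fluorescent compounds give negative values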
Efflux pump mplx – inhibitors of Candida efflux pumps in yeast, primary screen, S. cerevisiae, Nile Red, multiplex | AID 485275, 2010 | S. cerevisiae Candida pump triplex | inhibition, % at 10 µM | 0.44% of 330,000 active;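 active means plate passing quality check with inhibition over a set limit, or well fluorescence over plate mean plus 4 SD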;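 further: Nile Red retained in pooled yeast measured as flow cytometry median fluorescence; 0% = buffer negative control and 100% = Enniatin B positive control; higher means more Nile Red kept so more efflux inhibition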
ALR H2O2 inh – inhibitors of human ALR sulfhydryl oxidase, primary screen, biochemical, H2O2 detection, HRP-luminol luminescence, single point; purified ALR, DTT oxidation; inhibition, % (concentration not given with the values); 3.8% of 290,000 active; AID 485317, 2010;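 active means mean replicate inhibition above about 79%, with every replicate also reaching it, limit read from the data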
Rce1 inh – yeast Rce1p protease inhibitors, primary screen, biochemical, fluorescence, cell-free homogeneous; AID 2563, 2010; calls only; 0.27% of 290,000 active; CAAX prenyl protease 2 (Saccharomyces cerevisiae (strain ATCC 204508 / S288c)), Q03530; yeast membranes, quenched prenylated peptide cleavage fluorescence;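 active means fall in fluorescence gain of 50% or more versus controls, with final raw signal at or below 3038400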;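 further: plate controls were neutral control wells for no effect and wells lacking membranes for full effect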
* hit, by the source's call. Compounds with a hit are over-represented: about 4.5% of the library has one in this group of screens.

Results for COc1ccc2cc([C@@H](C)C(=O)O)ccc2c1 ?
HDAC3 inh: -7; Rtt109 HAT inh: 1; GRK2 inh: 3; Efflux pump mplx: 0; ALR H2O2 inh: -9

How did CCc1ccc(C(=O)NNC(=O)c2cc(S(=O)(=O)N(C)C)ccc2N2CCCC2)cc1 do in these assays?
HDAC3 inh: 3; Rtt109 HAT inh: 4; GRK2 inh: 4; Efflux pump mplx: -1; ALR H2O2 inh: 1; Rce1 inh: inactive

What do the screens show for `COc1c(C(O)CC(C)C)ccc2c1C(=O)OCc1cc(C)cc(O)c1O2` (stereo not drawn)?
HDAC3 inh: inconclusive; Rtt109 HAT inh: 13; GRK2 inh: 0; Efflux pump mplx: 0; ALR H2O2 inh: 33; Rce1 inh: inactive

How did CN1CCc2[nH]c3ccc(C(=O)NN)cc3c2C1 do in these assays?
HDAC3 inh: 4; Rtt109 HAT inh: 10; GRK2 inh: 0; Efflux pump mplx: 0; ALR H2O2 inh: 98*; Rce1 inh: inactive

What do the screens show for `CC(=O)Nc1ccc(NC2CCCCC2NS(=O)(=O)c2ccc(Cl)cc2)cc1` (stereo not drawn)?
HDAC3 inh: -6; Rtt109 HAT inh: -1; GRK2 inh: 0; Efflux pump mplx: 0; ALR H2O2 inh: 99*; Rce1 inh: inactive

Results for Cc1nnc(SCC(=O)Nc2ccccc2F)n(N)c1=O ?
HDAC3 inh: 1; Rtt109 HAT inh: 0; GRK2 inh: 0; Efflux pump mplx: 0; ALR H2O2 inh: -1; Rce1 inh: inactive

How did C=CCNC(=O)COc1coc(CN2CCN(C(=O)c3ccco3)CC2)cc1=O do in these assays?
Rtt109 HAT inh: 3; GRK2 inh: 0; Efflux pump mplx: 0; ALR H2O2 inh: 2; Rce1 inh: inactive

What do the screens show for `COc1ccc(N/N=C(/C#N)S(=O)(=O)c2nsc(C)c2C#N)cc1`?
HDAC3 inh: 7; Rtt109 HAT inh: -4; GRK2 inh: 2; Efflux pump mplx: 0; ALR H2O2 inh: 98*; Rce1 inh: inactive

What do the screens show for `Cc1ccc2nc(NC(=O)CSc3nc4c(c(=O)n3C)SC(C)C4)sc2c1` (stereo not drawn)?
HDAC3 inh: 1; Rtt109 HAT inh: 16; GRK2 inh: 4; Efflux pump mplx: 0; ALR H2O2 inh: 99*; Rce1 inh: inactive

What do the screens show for `Cc1ccc(CN(C)CCc2ccccn2)cc1`?
HDAC3 inh: -5; Rtt109 HAT inh: -10; GRK2 inh: 0; Efflux pump mplx: 0; ALR H2O2 inh: 96*; Rce1 inh: inactive

How did COc1cc(/C=N\NC(=O)CC(=O)NCCc2ccccc2)ccc1O do in these assays?
HDAC3 inh: 0; Rtt109 HAT inh: 7; GRK2 inh: 0; Efflux pump mplx: 0; ALR H2O2 inh: 99*; Rce1 inh: inactive

Results for CCc1ccc(NC(=O)CSC2=C(C#N)C(c3ccco3)C3=C(CCCC3=O)N2)cc1 (stereo not drawn) ?
HDAC3 inh: -3; Rtt109 HAT inh: -4; GRK2 inh: 0; Efflux pump mplx: 0; ALR H2O2 inh: -11; Rce1 inh: inactive

Results for Nc1c(Cl)ncnc1NCCc1ccc(O)cc1 ?
HDAC3 inh: 3; Rtt109 HAT inh: -4; GRK2 inh: 0; Efflux pump mplx: 0; ALR H2O2 inh: 90*; Rce1 inh: inactive

What do the screens show for `O=C(CN(Cc1ccc(F)cc1)C(=O)CCC(=O)Nc1ccccn1)NCc1ccc(F)cc1`?
HDAC3 inh: 4; Rtt109 HAT inh: 11; GRK2 inh: 0; Efflux pump mplx: 0; Rce1 inh: inactive

What do the screens show for `Cc1[nH]nc2c1C(=O)CCC2`?
HDAC3 inh: 0; Rtt109 HAT inh: 2; GRK2 inh: 1; Efflux pump mplx: 0; ALR H2O2 inh: 100*; Rce1 inh: inactive

How did C=CCn1c(SCC(=O)c2ccc(O)c(O)c2)nnc1-c1cccc(OC)c1 do in these assays?
HDAC3 inh: -4; Rtt109 HAT inh: 6; GRK2 inh: 2; Efflux pump mplx: 1; ALR H2O2 inh: 99*

What do the screens show for `O=C(C[C@@H]1C/C=C\CCCC(=O)OC[C@@H]2CCCN2C1=O)N[C@@H](CO)Cc1ccccc1`?
HDAC3 inh: -4; Rtt109 HAT inh: -5; GRK2 inh: 0; Efflux pump mplx: 0; ALR H2O2 inh: -1

Screening data (PubChem)
